Calls of active or inactive are those of the source. Rule for the calls: active = hit-call score of the fitted dose curve at least 0.9, where 1 is the maximum; inactive = score below 0.9.
Assay: CCTE_Padilla_ZF_144hpf_TERATOSCORE: (Legacy) CCTE's 144 Hour Post-fertilization zebrafish Assay Teratoscore, Padilla Lab (AID 2283679);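 for AC50: teratogenicity score from eye scoring of death hatching and malformations at 144 hpf; higher score means more developmental defects relative to DMSO baseline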
From the text: CCTE_Padilla_ZF_144hpf is a whole embryo, multiplexed assay. Zebrafish embryos were exposed to chemicals starting 6 hr post-fertilization for 5 days in 96-well plates. Developing larvae were examined microscopically daily for malformation and mortality.CCTE_Padilla_ZF_144hpf_TERATOSCORE is one of one assay component(s) measured or calculated from the CCTE_Padilla_ZF_144hpf assay. It is designed to make measurements of developmental malformations and mortality as detected with brightfield microscopy.Data from the assay component CCTE_Padilla_ZF_144hpf_TERATOSCORE was analyzed into 1 assay endpoint. This assay endpoint, CCTE_Padilla_ZF_144hpf_TERATOSCORE, was analyzed in the positive analysis fitting direction relative to DMSO as the negative control and baseline of activity. Using a type of morphological reporter, gain-of-signal activity can be used to understand changes in developmental defect as they relate to the whole embryo. To generalize the intended target to other relatable targets, this assay endpoint is annotated to the malformation intended target family, where the subfamily is total.
Zebrafish husbandry: Wild type adult zebrafish (Danio rerio; undefined outbred stock obtained from Aquatic Research Organisms, Hampton, NH, 03842) were housed in an AAALAC-approved animal facility at 28C with a 14:10 h light: dark cycle (lights on at 08:30 h). Adult fish (2-3 females per male; density = 15-20 adults per tank) were kept in one of several 9-liter (L) flow-through colony tanks (Aquaneering Inc., San Diego, CA). All adults in a colony tank were placed in a 2 L (static) breeding tank (Aquatic Habitats, Apopka, FL) one hour prior to light onset. Typically, adults from two to three colony tanks were mated on the same day. Two hours after light onset the adults were returned to the colony tank. All embryos were gathered from each breeder tank, pooled, and placed in a 28C water bath for 2 h, followed by two washes with 0.06% bleach (v/v) in 10% Hanks' Balanced Salt Solution (13.7 mM NaCl 0.54 mM KCl, 25 uM Na2HPO4, 130 uM CaCl2 100 um MgSO4 and 420 um NaHCO3,), hereafter referred to as Hanks' solution, for 5 min in order to remove any residual bacteria or fungi. Immediately following washing, the embryos were examined, and healthy embryos were separated from dead or unfertilized eggs and moved into fresh Hanks'. Single Concentration Study: The chemicals were arrayed on a 96-well stock plate, 80 chemicals per plate, 20 mM concentration of each, with 16 DMSO (vehicle) controls. The embryos were exposed to the chemicals (80 Mfinal concentration, renewed daily) by immersion from 0 dpf until 5 dpf. Eighty micromolar was chosen as the highest concentration for two reasons (1) because the stock solutions were prepared at 20 mM in 100% DMSO. On 6 dpf, each embryo/larva was assessed for viability, hatching status and malformations. There were 4 embryos per concentration per chemical (each embryo on a separate microtiter plate). […] Chemical exposures: Zebrafish embryos were exposed in 96-well plates. Briefly, on day 0, approximately 6-8 h after fertilization, zebrafish embryos (with chorions) were placed 1 embryo per well in Millipore Multiscreen Nylon mesh plates (catalog number MANMN4050, Millipore Corp, Bedford, MA) and exposed to nominal concentrations of the chemicals. In each well, 1 ul of the chemical in DMSO from the stock plate was diluted with 250 ul of 10% Hanks' solution; the final DMSO concentration was 0.4% (v/v) in all wells; vehicle controls receives DMSO only. Each plate was sealed with a non-adhesive material (Type A, BioRad, Hercules, CA), covered with a lid, and wrapped in Parafilm to minimize evaporation. All embryos and larvae were kept in a 26C incubator with a 14:10 h light-dark cycle (with lights on at 08:30 h and off at 22:30 h). […]

SMILES	AC50	outcome
COc1ccc2cc(S(=O)(=O)N[C@H](CC(=O)N[C@H](Cc3ccc(CN4[C@H](C)CCC[C@@H]4C)cc3)C(=O)N(C)C(C)C)c3ccc4c(c3)OCO4)ccc2c1	52.9 µM (active)	–
Clc1cc(Cl)c2c(c1)N=C1CCCCCN1C2	12.2 µM (active)	–
CN(C)C(=O)C1(N2CCCCC2)CCN(CC[C@@]2(c3ccc(Cl)c(Cl)c3)CN(C(=O)c3ccccc3)CCO2)CC1	15 µM (active)	–
CC(=O)N1CCN(c2ccc(OC[C@H]3CO[C@](Cn4ccnc4)(c4ccc(Cl)cc4Cl)O3)cc2)CC1	14.3 µM (active)	–
c1ccc(C[n+]2cccc3ccccc32)cc1	–	inactive
CCCCCCCCOC(=O)c1cc(O)c(O)c(O)c1	1.43 µM (active)	–
CCCCOC(=O)c1ccc(O)cc1	5.07 µM (active)	–
Cc1ncc(CO)c(CO)c1O	–	inactive
CCOC(=O)O[C@H](C)OC(=O)c1ccc2c(c1)cc(C(=O)NC1CCN(C(C)C)CC1)n2Cc1cc(-c2ccc(Cl)s2)on1	4.27 µM (active)	–
O=c1[nH]sc2ccccc12	16.4 µM (active)	–
NCc1cccc(C2CCN(C(=O)c3ccc(C#Cc4ccccc4F)o3)CC2)c1	14.5 µM (active)	–
Cc1cc(F)ccc1-c1cc(N2CC[C@@H](O)[C@H]2CO)ncc1N(C)C(=O)C(C)(C)c1cc(C(F)(F)F)cc(C(F)(F)F)c1	4.05 µM (active)	–
COc1cc(C(=O)NC2CCN(C)CC2)ccc1Nc1ncc2c(n1)N(C1CCCC1)CC(F)(F)C(=O)N2C	24.1 µM (active)	–
CN1C(=O)N(c2ccccc2Br)Cc2cnc(Nc3ccc4c(c3)OCC(CO)O4)nc21 (stereo not given)	4.31 µM (active)	–
O=C(OCCCCCCOC(=O)c1ccccc1)c1ccccc1	12.9 µM (active)	–
CC1(C)NC(=O)N(c2ccc([N+](=O)[O-])c(C(F)(F)F)c2)C1=O	17.2 µM (active)	–
O=c1ccc2ccccc2o1	–	inactive
CCCCCc1ccc(N)cc1	65.9 µM (active)	–
CCCCCCCCCCCO	62.4 µM (active)	–
CC(O)CC(C)(C)O (stereo not given)	–	inactive

SMILES	AC50	outcome
O=C(Nc1ccc(Cl)cc1)Nc1ccc(Cl)c(Cl)c1	5.19 µM (active)	–
CC(C)(c1cc(Br)c(O)c(Br)c1)c1cc(Br)c(O)c(Br)c1	4.24 µM (active)	–
Cc1c2ccccc2c(C)c2c1ccc1ccccc12	4.42 µM (active)	–
Cc1cn([C@H]2C[C@H](N=[N+]=[N-])[C@@H](CO)O2)c(=O)[nH]c1=O	–	inactive
O=C1O[C@H]([C@@H](O)CO)C(O)=C1O	–	inactive
C[C@]12CC[C@@H]3c4ccc(O)cc4CC[C@H]3[C@@H]1CC[C@H]2O	15 µM (active)	–
CCCCCCCC[Si](OCC)(OCC)OCC	–	inactive
Oc1ccc2ccccc2c1	57.1 µM (active)	–
O=C(O)Cc1cc(I)c(Oc2ccc(O)c(I)c2)c(I)c1	0.101 µM (active)	–
O=CCCCC=O	–	inactive
O=C1c2ccccc2C(=O)N1CCc1noc(-c2ccc(CN3CCCCCC3)s2)n1	20.2 µM (active)	–
CC[C@H](NC(=O)c1cc(F)ccc1NS(=O)(=O)c1cccc2cccnc12)c1ccccc1	–	inactive
CC/C(=C(/CC)c1ccc(O)cc1)c1ccc(O)cc1	5.03 µM (active)	–
CC(C)(C)c1cc(/C=C2\SC(N)=NC2=O)cc(C(C)(C)C)c1O	4.17 µM (active)	–
Cc1occc1C(=O)Nc1ccc(C(=O)N2CCC(F)(F)/C(=C\C(=O)N3CCC(N4CCCCC4)CC3)c3ccccc32)cc1	–	inactive
Clc1ccccc1C(c1ccccc1)(c1ccccc1)n1ccnc1	1.53 µM (active)	–
CCCCCCCCCCCCO	62.8 µM (active)	–
CC(C)(C)c1csc(-c2cc3cc(OCc4ccccc4CC(=O)O)ccc3o2)n1	1.71 µM (active)	–
CC1=CC(=O)/C(=C(/C)O)C(=O)O1	–	inactive
CCCCCCCCCC(=O)O	65.8 µM (active)	–
